Source: PubChem
An excerpt weighted towards active compounds, which were near 13% of everything screened.
Shiga inhibitor: inhibitors of Shiga toxin in Vero cells. Vero cells, Shiga toxin protein synthesis inhibition reporter. AID 2315. inhibition, % at 38.7 µM. 9.2% of 290,000 active; in the data active = inhibition mostly above about 28%, no sharp cut-off; inactive = mostly below about 43%; also: 0% is about no effect
HCV inhibitor: blocks hepatitis C virus; Huh7.5.1 HCVcc-Cre infection, luciferase reporter, 44 h; Potency, µM (doses to about 41.8 µM), without a hit: at the highest dose activity change, negative = inhibition, most hits filed as inhibitors; 3.4% of 340,000 active; active = well fitted inhibition curve with a large enough effect; inconclusive = small, poorly fitted or top-dose-only effect, or another doubt; inactive = no such curve, though single readings can be large or run the other way; also: potency is read from the fitted curve at half-maximal effect; % is scaled to controls: 0 for no effect and ±100 for the full control effect
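Infectious HCV cell culture screen: compound-treated cells (1,000/well, pre-plated 4 h) are infected with HCVcc-Cre at roughly 0.5 moi and grown 44 h. Infection is quantified by luciferase signal after 15 min substrate incubation at room temperature.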
CHX counter: affects cycloheximide protein synthesis inhibition readout, counter-screen. AID 2314. max response, %. 12% of 300,000 active. cell reporter, cycloheximide protein synthesis inhibition counterscreen; in the data active = max response mostly above about 13%, no sharp cut-off; inactive = mostly below about 14%; also: read at 38.3 µM for the half of the compounds with a filed dose; 0% is about no effect
FMDV inh: blocks foot and mouth disease virus; FMDV antiviral cell-based qHTS; AID 1159524; 1.2% of 410,000 active; Potency, µM (doses to about 57.9 µM), for the others: at the top dose activity change, negative = inhibition, actives largely listed as inhibitors; calls by dose curve; tested in HEK293T cells; also: read-out not given here; potency is read from the fitted curve at half-maximal effect; % is scaled to controls: 0 for no effect and ±100 for the full control effect; nearly all actives have a fitted effect of over 45% in size
LASV entry inh: Lassa virus entry inhibition | Lassa virus pseudotype entry inhibition, cell reporter | Potency, µM (series often up to 37.9 µM), for the others: at the highest dose activity change, negative = inhibition, actives largely listed as inhibitors | 1.2% of 300,000 active; calls by dose curve; tested in HEK293 cells; also: potency is read from the fitted curve at half-maximal effect; % is scaled to controls: 0 for no effect and ±100 for the full control effect; nearly all actives have a fitted effect of over 50% in size
Marburg entry inh: Marburg virus entry inhibition; Marburg virus pseudotyped entry inhibition, cell reporter; Potency, µM (series often up to 37.8 µM), for the others: at the highest dose activity change, negative = inhibition, hits mostly inhibitors; 1.8% of 300,000 active; AID 540276; calls by dose curve; tested in HEK293 cells; also: potency is read from the fitted curve at half-maximal effect; % is scaled to controls: 0 for no effect and ±100 for the full control effect
Active calls of the source: *; ? = inconclusive; . = not tested or not shown; [ ] = dose if it differs, or a comment.

SMILES	Shiga inhibitor	HCV inhibitor	CHX counter	FMDV inh	LASV entry inh	Marburg entry inh
CS(=O)(=O)c1cccc(C(=O)Nc2ccc3c(c2)OCCCO3)c1	59*	11%	35*	25%	4%[46.1 µM]	?
CC(C)(C)c1ccc(NC(=O)c2ccc(=O)[nH]n2)cc1	111*	?	54*	-3%	?	?
C/C(=N/NC(=O)c1ccccn1)c1ccc(O)cc1	60*	23%	32*	0%	.	.
O=C(Nc1ccc(Br)c(C(F)(F)F)c1)c1ccc(C(F)(F)F)cc1	78*	?	36*	-22%	?	?
COc1ccc(NC(=O)Nc2ccc3c(c2)CCC3)c(OC)c1	30	?	9	12%	.	.
COc1ccc(CCCc2nnc(SCC(=O)Nc3nccs3)n2C)cc1C	2	-13%	-3	-27%	21µM*	4%
COc1ccc(C(=O)N=c2sc3ccccc3n2C)cc1OC	32	-29%	20	5%	-7%[46.1 µM]	?
CC(C)(C)C(=O)Nc1ccccc1C(=O)Nc1cccnc1	15	-12%	-3	3%	18%	3%
Cc1cccc(NC(=S)NNC(=O)c2ccc(O)cc2O)c1C	35*	17%	20*	15%	5%[46.1 µM]	?
COc1nc(-c2ccccc2)ccc1-c1noc(COc2ccccc2)n1	24	-21%	17	-5%	-3%	17%
COc1ccc(Cl)cc1C(=O)CSc1nnnn1C1CCCC1	-14	?	-9	12%	-2%	-18%
CCOc1ccc(C(=O)Nc2ncccc2Cl)cc1	71*	1%	42*	45%	.	.
COc1ccc(CC(=O)Nc2ccc3c(c2)CCC3)cc1OC	4	?	12	?	11µM*	?
O=C(O)c1cccc(Nc2ncnc3ccccc23)c1	-8	2%	-2	.	0%	8%
COc1ccc(C(=O)COC(=O)CCC(=O)Nc2ccc(C(C)=O)cc2)cc1	47*	25%	40*	40%	-3%	-1%
O=C(Nc1nc(-c2ccccn2)cs1)c1ccc2c(c1)OCCO2	62*	?	44*	-15%	.	.
OCCC1CN(Cc2nc(-c3ccccc3)cs2)CCN1CCc1ccccc1 (stereo not given)	-2	?	1	?	.	.
COc1cccc(C(c2c(NC(=O)c3ccccc3)sc(C)c2C)N2CCN(C)CC2)c1 (stereo not given)	-7	4%	-5	-23%	?	20µM*
O=C(O)c1cc([N+](=O)[O-])ccc1Nc1ccccc1	-4	13%	-1	4%	0%	14%
O=C(O)C(=O)/C(=C\c1ccc(Cl)cc1)c1ccc2ccccc2n1	166*	15%	30*	37%	?	?
COc1ccc(N(C)S(=O)(=O)c2cccc(C(=O)NCC3CCCO3)c2)cc1 (stereo not given)	3	4%	-5	-9%	?	-9%
Cc1ccc(Nc2nc(-c3sc(NC(=O)c4ccc([N+](=O)[O-])cc4)nc3C)cs2)cc1	-6	.	1	.	.	0%
CN(C)CCCN(C(=O)/C=C/c1cccs1)c1nc2ccc(F)cc2s1	-39	-28%	-15	-16%	-30%	8.9µM*
CC(C)NC(=O)CSc1ncccc1-c1nc2ccccc2[nH]1	24	6%	13*	8%	.	.
Cc1ccc(NC(=O)Cn2ncc(Cl)c(Cl)c2=O)cc1S(=O)(=O)N1CCCCC1	.	10µM*	.	28µM*	.	.
SMILES	Shiga inhibitor	HCV inhibitor	CHX counter	FMDV inh	LASV entry inh	Marburg entry inh
O=C(NCCc1ccccc1)C(=O)N/N=C/c1ccc2c(c1)OCO2	20	2%	5	-28%	-21%	-13%
O=C(Nc1ccc2c(c1)OCO2)c1n[nH]c(=O)c2ccccc12	57*	2%	18*	23%	.	.
O=C(Nc1ccc2c(c1)OCCO2)N1CCOCC1	54	-12%	25	35%	?	-4%[46.1 µM]
C(=C\c1nccc2c1[nH]c1ccccc12)/c1ccccc1	85*	?	33*	0%	.	.
CC(Sc1n[nH]c(=O)[nH]c1=O)C(=O)OCc1ccccc1 (stereo not given)	-3	15%	2	-3%	-5%	-11%
COc1cc2ccccc2cc1C(=O)Nc1ccc(CN2CCOCC2)cc1	35	6.3µM*	20*	39%	.	18%[46.1 µM]
C/C(=N\NC1=NCCN1)c1ccc(Cl)cc1	14	2%	1	18%	?	?
CC(=O)c1ccc(NC(=O)COC(=O)c2ccccc2Sc2ccccc2C#N)cc1	2	11%	15*	-24%	?	20%
CN(C(=O)c1ccccc1Br)C1CCS(=O)(=O)C1 (stereo not given)	.	17%	.	-4%	-2%	-13%[46.1 µM]
CC(=O)Nc1ccc(C(=O)Nc2cccc(-c3cnc4ccccc4n3)c2)cc1	30	?	18	22%	-10%	24%[46.1 µM]
CCOC(=O)c1cc(-c2ccccc2)sc1NC(=O)C(C)Sc1nnc(C)s1 (stereo not given)	39	?	11*	-15%	-9%	-3%[46.1 µM]
COc1ccc2c(c1)C=C(CN1CCC(CO)(CCc3ccccc3)CC1)CO2	-4	-11%	-1	-25%	-1%[46.1 µM]	?
